Data as given in PubChem BioAssay AID1159580 (chemical genetic matrix, 2015).
Out of some 5,500 compounds screened, about 2,000 (36%) were called active. Another 18% or so got no clear call; they are omitted. Rule as the data show it: active = normalized growth mostly below about 0.91 (no sharp cut-off); inconclusive = no clear call, values can overlap the other calls; inactive = mostly above about 0.92. This is one part of the list.

Assay: chemical genetic growth profiling, strain panel (AID 1159580);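 also: tested at 20 µM; growth read once vehicle control cultures reached saturation at 30 °C; 1 = growth at the plate median or of vehicle wells; lower values mean less growth of the strain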
Details: S. cerevisiae deletion strains, growth OD

Measured: normalized growth

COc1ccc(-c2oc3ccccc3c(=O)c2OC)cc1
inactive: locus YHR030C, strain SLT2, hits give low values 0.882 | locus YHR079C, strain IRE1, hits give low values 0.897 | locus YJL095W, strain BCK1, hits give low values 0.909 | locus YJR066W, strain TOR1, hits give low values 0.829 | locus YLR113W, strain HOG1, hits give low values 0.934 | locus YNL183C, strain NPR1, hits give low values 0.836 | locus YOR231W, strain MKK1, hits give low values 0.901 | locus YPL256C, strain CLN2, hits give low values 0.894
